Experimental data as given in PubChem BioAssay AID1159580 (chemical genetic matrix, 2015).
Hit rate of the full screen: of about 5,500 compounds, about 2,000 (36%) were called active. About 18% were inconclusive and are not listed. No stated cut-off is given here; in the data, active means normalized growth mostly below about 0.91 (no sharp cut-off); inconclusive means no clear call, values can overlap the other calls; inactive means mostly above about 0.92. The list shows a part of the results.

Test: chemical genetic growth profiling, strain panel (AID 1159580);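 further: tested at 20 µM; growth read once vehicle control cultures reached saturation at 30 °C; 1 = growth at the plate median or of vehicle wells; lower values mean less growth of the strain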
Settings: S. cerevisiae deletion strains, growth OD

Measured: normalized growth

C[C@H]1CC2C3CCC4=CC(=O)C=C[C@]4(C)[C@@]3(Cl)[C@@H](O)C[C@]2(C)[C@@]1(O)C(=O)CO (stereo partly drawn)
inactive: locus YAL013W, strain DEP1, active compounds read low 0.982 | locus YAL040C, strain CLN3, active compounds read low 1.03 | locus YCL061C, strain MRC1 (second series), active compounds read low 1.01 | locus YER002W, strain NOP16, active compounds read low 0.997 | locus YGR078C, strain PAC10, active compounds read low 0.989 | locus YGR229C, strain SMI1, active compounds read low 0.994 | locus YJR075W, strain HOC1, active compounds read low 1.01 | locus YMR263W, strain SAP30, active compounds read low 1.01 | locus YNL153C, strain GIM3, active compounds read low 0.981 | locus YNL175C, strain NOP13, active compounds read low 0.994 | locus YNL197C, strain WHI3, active compounds read low 0.934 | locus YNL224C, strain SQS1, active compounds read low 0.967 | locus YOR083W, strain WHI5 (second series), active compounds read low 0.954
